From PubChem BioAssay (NCI)
This is part of a sample that, as a whole, favours compounds with a hit. Of some 79,000 tested, about 15% had one in any assay. Activity calls are given as the source filed them. Rule as the data show it: active = growth inhibition above about 70%; inactive = the rest.

Key:
[1] = NCI Yeast Anticancer Drug Screen. Data for the rad50 strain (AID 155);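 also: 0% = growth of vehicle-only cultures of the same strain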; details: S. cerevisiae rad50 strain growth inhibition, active compounds read high
Method in brief: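 Inhibition values express reduced yeast growth in compound-treated cultures relative to vehicle-treated controls.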

[2] = NCI Yeast Anticancer Drug Screen. Data for the mec2-1 strain (AID 157); details: S. cerevisiae mec2-1 strain, active compounds read high
Method in brief: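 Cells of the genetically defined mec2-1 yeast strain are incubated with test compound. Inhibition of growth is calculated against vehicle-treated controls.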

[3] = NCI Yeast Anticancer Drug Screen. Data for the sgs1 mgt1 strain (AID 161);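 also: 0% = growth of cultures given vehicle only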; details: S. cerevisiae sgs1 mgt1 strain, active compounds read high
Method in brief: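 Read-out: growth inhibition vs vehicle controls. Cells: mutant yeast strain deficient in DNA damage repair.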

[4] = NCI Yeast Anticancer Drug Screen. Data for the cln2 rad14 strain (AID 165);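 also: 0% = growth equal to vehicle treated cultures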; details: S. cerevisiae cln2 rad14 strain, active compounds read high
Method in brief: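 The screen exposed genetically defined yeast (cln2 rad14) to test compounds and scored growth inhibition relative to vehicle-treated controls.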

[5] = NCI Yeast Anticancer Drug Screen. Data for the bub3 strain (AID 167); details: S. cerevisiae bub3 mutant strain, active compounds read high
Method in brief: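 Steps: expose the mutant yeast strain to compound; grow alongside vehicle-treated cultures; measure growth; express inhibition against the vehicle cultures.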

[6] = NCI Yeast Anticancer Drug Screen. Data for the mlh1 rad18 strain (AID 175); details: S. cerevisiae mlh1 rad18 strain growth inhibition, active compounds read high
Method in brief: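 Compound-treated yeast growth, normalised to vehicle controls. Strain bears defined DNA repair mutations.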

[7] = at 5.0 µM (retest, dose inferred, filed as 0.5)
[8] = at 50.0 µM (retest, dose inferred, filed as 5.0)

Measured: growth inhibition

OC1CCCCC1Cc1ccc(Cl)cc1 (centres undefined)
inactive: [1]; [7] -2% | [1]; [8] 56% | [2]; [7] 4% | [2]; [8] 26% | [3]; [7] 4% | [3]; [8] 31% | [3]; at 50.0 µM 65.3% | [4]; [7] -2% | [4]; [8] 30% | [5]; [7] 32% | [6]; [7] -2% | [6]; [8] 45%
active: [1]; at 50.0 µM 90.5% | [2]; at 50.0 µM 93.8% | [4]; at 50.0 µM 90% | [5]; [8] 97% | [5]; at 50.0 µM 98.8% | [6]; at 50.0 µM 93.4%

OCCCNc1nc2c(Cl)cc(Cl)cc2c2ccccc12
inactive: [1]; [7] 16% | [1]; [8] 49% | [1]; at 50.0 µM 50% | [2]; [7] 6% | [2]; [8] 28% | [2]; at 50.0 µM 15.4% | [3]; [7] 8% | [3]; [8] 30% | [4]; [7] -6% | [4]; [8] -16% | [4]; at 50.0 µM 19.4% | [5]; [7] -6% | [5]; [8] -5% | [6]; [7] 4% | [6]; [8] 30%
active: [3]; at 50.0 µM 72.7% | [5]; at 50.0 µM 76.2% | [6]; at 50.0 µM 92.8%

CCOC(=O)c1nnc2cc(-c3ccccc3)nn2c1-c1ccccc1
inactive: [1]; [7] 65% | [1]; at 50.0 µM 51.1% | [2]; [7] 35% | [2]; [8] 66% | [2]; at 50.0 µM 21.8% | [3]; [7] 48% | [4]; [7] 25% | [4]; [8] 38% | [4]; at 50.0 µM 41.4% | [5]; [7] 45% | [5]; at 50.0 µM 65.9% | [6]; [7] 61% | [6]; at 50.0 µM 38.6%
active: [1]; [8] 85% | [3]; [8] 80% | [3]; at 50.0 µM 75.2% | [5]; [8] 70% | [6]; [8] 90%

COc1ccc(C2c3cc4c(cc3OC(N3CCOCC3)C2C)OCO4)c(OC)c1 (centres undefined)
inactive: [1]; [7] -3% | [2]; [7] -10% | [3]; [7] 2% | [4]; [7] 18% | [5]; [7] 7% | [6]; [7] -26%
active: [1]; [8] 88% | [1]; at 50.0 µM 95.9% | [2]; [8] 95% | [2]; at 50.0 µM 94.9% | [3]; [8] 79% | [3]; at 50.0 µM 80.8% | [4]; [8] 99% | [4]; at 50.0 µM 73.2% | [5]; [8] 98% | [5]; at 50.0 µM 98% | [6]; [8] 96% | [6]; at 50.0 µM 97.4%

COc1ccc(/C(=N\Nc2ccc(Br)cc2)c2ccccc2/C(=N/Nc2ccc(Br)cc2)c2ccccc2OC)cc1
active: [1]; at 50.0 µM 96% | [2]; at 50.0 µM 76.3% | [3]; at 50.0 µM 97.2% | [5]; at 50.0 µM 93.5% | [6]; at 50.0 µM 96.3%
inactive: [1]; [7] 1% | [1]; [8] -3% | [2]; [7] -13% | [2]; [8] 11% | [3]; [7] 5% | [3]; [8] 18% | [4]; [7] 2% | [4]; [8] 11% | [4]; at 50.0 µM 54.6% | [5]; [7] -7% | [5]; [8] 20% | [6]; [7] 11% | [6]; [8] 33%

Cc1ccc(S(=O)(=O)c2cc(O)c(O)c3ccc(Br)cc23)cc1
inactive: [1]; [7] 13% | [2]; [7] 9% | [3]; [7] 16% | [4]; [7] -1% | [5]; [7] -4% | [6]; [7] 9%
active: [1]; [8] 97% | [1]; at 50.0 µM 79.5% | [2]; [8] 98% | [2]; at 50.0 µM 98.5% | [3]; [8] 98% | [3]; at 50.0 µM 92.9% | [4]; [8] 97% | [4]; at 50.0 µM 95.4% | [5]; [8] 97% | [5]; at 50.0 µM 83.8% | [6]; [8] 97% | [6]; at 50.0 µM 97.9%

CCCC/C=C1/CCC(CN(C)C)C1=O (centres undefined)
inactive: [1]; [7] 7% | [1]; [8] 60% | [1]; at 50.0 µM 51.9% | [2]; [7] -2% | [2]; [8] 48% | [2]; at 50.0 µM 37.4% | [3]; [7] 16% | [3]; [8] 56% | [4]; [7] 6% | [4]; [8] 40% | [4]; at 50.0 µM 46.2% | [5]; [7] 14% | [5]; at 50.0 µM 61.9% | [6]; [7] 19% | [6]; [8] 69% | [6]; at 50.0 µM 54.2%
active: [3]; at 50.0 µM 81% | [5]; [8] 84%

Oc1c(N2CCOCC2)cc(-c2cc(N3CCOCC3)c(O)c3ccccc23)c2ccccc12
inactive: [1]; [7] 26% | [1]; [8] 30% | [2]; [7] 35% | [2]; [8] 38% | [3]; [7] -19% | [3]; [8] 9% | [3]; at 50.0 µM 50.3% | [4]; [7] 9% | [4]; [8] 21% | [4]; at 50.0 µM 42.5% | [5]; [7] 16% | [5]; [8] 43% | [5]; at 50.0 µM 51.6% | [6]; [7] 35% | [6]; [8] 39%
active: [1]; at 50.0 µM 82.2% | [2]; at 50.0 µM 86.3% | [6]; at 50.0 µM 80.5%

Oc1ccc[nH]c1=S
active: [3]; at 50.0 µM 85.2% | [5]; at 50.0 µM 74.5% | [6]; at 50.0 µM 90.9%
inactive: [1]; [7] 19% | [1]; [8] 18% | [1]; at 50.0 µM 18.4% | [2]; [7] 6% | [2]; [8] 12% | [2]; at 50.0 µM 12.2% | [3]; [7] 3% | [3]; [8] -34% | [4]; [7] 8% | [4]; [8] -4% | [4]; at 50.0 µM -8.7% | [5]; [7] 13% | [5]; [8] -2% | [6]; [7] 23% | [6]; [8] 12%

CCCCCCCCCCCCCCNC(=O)C[N+](C)(C)Cc1ccccc1
active: [1]; [7] 99% | [1]; [8] 99% | [1]; at 50.0 µM 99.5% | [2]; [7] 99% | [2]; [8] 100% | [2]; at 50.0 µM 99.7% | [3]; [7] 99% | [3]; [8] 99% | [3]; at 50.0 µM 99.3% | [4]; [7] 99% | [4]; [8] 99% | [4]; at 50.0 µM 99.5% | [5]; [7] 99% | [5]; [8] 99% | [5]; at 50.0 µM 99.4% | [6]; [7] 99% | [6]; [8] 99% | [6]; at 50.0 µM 99.6%

COc1ccc(C(c2ccc(OC)cc2)c2ccccc2C(=O)O)cc1
inactive: [1]; [7] -5% | [1]; [8] 64% | [1]; at 50.0 µM 37.8% | [2]; [7] -14% | [2]; [8] 31% | [2]; at 50.0 µM 27.1% | [3]; [7] 16% | [3]; [8] 48% | [3]; at 50.0 µM 35.1% | [4]; [7] 18% | [4]; [8] 39% | [4]; at 50.0 µM 35.9% | [5]; [7] 20% | [5]; [8] 56% | [5]; at 50.0 µM 18.1% | [6]; [7] 41% | [6]; at 50.0 µM 54.9%
active: [6]; [8] 73%

C/C(=N/NC(=S)N1CCCC1)c1cccc(/C(C)=N\NC(=S)N2CCCC2)n1
inactive: [1]; [7] 11% | [1]; [8] 12% | [1]; at 50.0 µM 15.2% | [2]; [7] 13% | [2]; [8] 28% | [2]; at 50.0 µM -14.9% | [3]; [7] -17% | [3]; [8] -4% | [3]; at 50.0 µM -6.45% | [4]; [7] 1% | [4]; [8] -4% | [4]; at 50.0 µM -3.15% | [5]; [7] -3% | [5]; [8] 5% | [5]; at 50.0 µM -8.05% | [6]; [7] 17% | [6]; [8] 18% | [6]; at 50.0 µM 1.65%

CC(C)OC(=O)c1ccc(NC(=O)CCl)cc1
active: [3]; at 50.0 µM 79.1% | [6]; at 50.0 µM 76.2%
inactive: [1]; [7] 0% | [1]; [8] -1% | [1]; at 50.0 µM 66.7% | [2]; [7] -1% | [2]; [8] 5% | [2]; at 50.0 µM 59.8% | [3]; [7] 3% | [3]; [8] -8% | [4]; [7] -1% | [4]; [8] 5% | [4]; at 50.0 µM 31.9% | [5]; [7] -4% | [5]; [8] -2% | [5]; at 50.0 µM 61% | [6]; [7] -5% | [6]; [8] 6%
